Most compounds without a hit are left out; they make up all but 3.8% or so of the library.
TGFb inhibitor – TGF-b pathway inhibition. HepG2 CAGA-GFP TGF-b/SMAD3 reporter, GFP fluorescence, 18 h; TGF-beta stimulated, 500 pg/mL final. Potency, µM (doses to about 46.1 µM), inactives show at the highest dose activity, negative = inhibition, usual class: inhibitors. 410,000 tested, 1.2% active; further: on the % scale 0 is the no-effect control and ±100 the full control effect; nearly all actives have a fitted effect of over 65% in size
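Inhibition was scored as loss of TGF-beta-induced (500 pg/mL final, 18 hours, 37 degrees C) GFP in HEPG2 cells carrying a CAGA-GFP reporter, in DMEM with 1% FBS. Well GFP was summed per cell; Activity was normalised to unstimulated and stimulated DMSO wells, then concentration-response fitting.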
HT1080 IDH1KD tx – HT-1080 IDH1 knockdown cell toxicity (counter line); HT-1080 IDH1 knockdown viability, ATP luminescence, 48 h; Potency, µM (top dose mostly 46.1 µM), for the others: at the highest dose activity, negative = toxicity, hits mostly cytotoxic; 360,000 tested, 2% active;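 further: 0% = DMSO wells and -100% = cell-free medium wells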
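Luminescent ATP read-out (CellTiter-Glo, 10 min at room temperature) after 48 h compound exposure at 37 °C gave viability of IDH1-knockdown HT-1080 cells. Activity was normalised to DMSO and cell-free wells, then fitted as concentration-response curves.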
ATXN2 expr inh – reduces ATXN2 reporter expression in HEK-293 cells. HEK-293 ATXN2-luciferase reporter, luminescence, 24 h. Potency, µM (titrated, usually from 57 µM), for the others: at the highest dose activity change, negative = inhibition, hits mostly inhibitors. 360,000 tested, 0.72% active. AID 1745845; further: on the % scale 0 is the no-effect control and ±100 the full control effect; nearly all actives have a fitted effect of over 55% in size
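qHTS (up to 57 uM final) was run with 24 h compound exposure of reporter cells at 37 °C. Each well was multiplexed: SteadyGlo luminescence measured ATXN2-luciferase expression after a fluorogenic Gly-Phe-AFC viability readout (25 uM final).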
HT1080-NT tox – kills 2HG-producing HT-1080-NT fibrosarcoma cells | HT-1080-NT fibrosarcoma viability, CellTiter-Glo ATP luminescence, 48 h | Potency, µM (titrated, usually from 46.1 µM), without a hit: top-dose activity, negative = less viability, hits mostly cytotoxic | 360,000 tested, 1.6% active;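 further: NT is the 2HG producing partner of a matched IDH1 knockdown line; 0% = DMSO-treated cells and -100% = media-only wells without cells; nearly all actives have a fitted effect of over 55% in size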
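HT-1080-NT; 750 cells/well; 5% FBS RPMI; 48 h compound, 37 degrees C; CellTiter-Glo luminescence; curve fitting and curve-class assignment.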
HepG2 tox – HepG2 cytotoxicity, counter-screen for TGF-b inhibitors; HepG2 CAGA-GFP viability, ATP luminescence, 18 h; Potency, µM (series often up to 46.1 µM), inactives show at the highest dose activity change, negative = cytotoxicity, hits mostly cytotoxic; 410,000 tested, 0.76% active; AID 588856
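HepG2 CAGA-GFP cells (1000/well, DMEM with 1% FBS) received compound, then TGF-beta at 500 pg/mL final, and were incubated 18 hours at 37 degrees C. Viability was read by CellTiter-Glo luminescence. Media-only wells were set as complete cell-killing and DMSO as no toxicity.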
S2 tox – cell viability loss in ATXN counter-screen; S2 cells (HEK-293 line with an ATXN2-luciferase reporter) viability, CellTiter-Fluor protease fluorescence, 24 h; Potency, µM (top dose mostly 56.7 µM), usual class: cytotoxic; 400,000 tested, 0.49% active; AID 651635; further: nearly all actives have a fitted effect of over 40% in size
An asterisk follows results filed as active; i = inactive; ? = inconclusive; . = no result given. The call rests on the fitted dose curve; in most records, active means well fitted curve in the direction sought with a large enough effect; inconclusive means small, poorly fitted or top-dose-only effect, or another doubt; inactive means no such curve, though single readings can be large; an effect the other way counts as inactive or inconclusive. Potency means the concentration at half of the fitted maximal effect.

SMILES	TGFb inhibitor	HT1080 IDH1KD tx	ATXN2 expr inh	HT1080-NT tox	HepG2 tox	S2 tox
Cc1csc(N/N=C/c2ccccn2)n1	?	?	14.1µM*	?	-27.3%	.
NNc1ncnc2scc(-c3ccc(Cl)cc3)c12	-39.2%	2.2%	15.8µM*	-3.0%	-30.3%	i
O=C(Nc1ccc(Cl)c(Cl)c1)c1cccc(S(=O)(=O)NCc2cccnc2)c1	?	23.1µM*	?	7.31µM*	-23.1%	?
Cc1c(C(=O)NCC2COCCO2)cnn1-c1nccc(-c2cccs2)n1 (stereo not given)	.	.	.	.	.	i
COc1ccc(OCC(=O)Nc2c(C(=O)N(CCN(C)C)Cc3ccco3)oc3ccccc23)cc1	22.4µM*	?	-37.3%	?	-51.0%	i
Cc1nn(-c2ccccc2)c(Cl)c1CN(C(=O)CCl)c1ccc(Cl)cc1	10µM*	5.17µM*	14.1µM*	7.31µM*	7.94µM*	11.2µM*
COc1ccc(CC(N)c2csc(NC(=O)Nc3ccc(F)cc3)n2)cc1 (stereo not given)	11.2µM*	?	-31.8%	?	17.8µM*	i
Cc1ccccc1OCC(=O)N/N=C/c1ccc([N+](=O)[O-])o1	17.8µM*	?	.	-26.1%	-91.1%	?
Nc1nc(NCc2ccccc2)nc(NCc2ccccc2)c1[N+](=O)[O-]	-5.6%	6.4%	6.1%	9.7%	-4.3%	i
COc1cc2nc(CC(O)c3nc4cc(OC)c(OC)cc4[nH]3)[nH]c2cc1OC (stereo not given)	1.5%	.	.	.	5.8%	.
COc1ccc(C(=O)N2CCN(C(=O)c3cc(OC)c(OC)c(OC)c3)CC2)cc1	0.8%	8.2%	-17.0%	9.4%	-2.3%	i
Cc1noc(C)c1COc1ccc(C(=O)O)cc1	-3.9%	4.9%	6.8%	?	-12.1%	i
S=C(N/N=C/c1ccc(Cl)c(Cl)c1)Nc1ccccc1Cl	-1.0%	8.2µM*	-30.9%	14.6µM*	-52.1%	?
CC1(C(=O)N/N=C/c2ccc([N+](=O)[O-])o2)CC1(Br)Br (stereo not given)	11.2µM*	?	?	?	11.2µM*	?
Cc1[nH]n(-c2ccccc2)c(=O)c1/C=N/Nc1nncc(-c2ccccc2)n1	?	0.794µM*	2.82µM*	1.26µM*	-5.3%	i
O=C(Nc1cccnc1)c1ccc(COc2cc(Cl)ccc2Cl)o1	?	23.1µM*	-29.6%	?	-5.2%	i
Cc1nc2ccccc2n1CCc1nc2c3ccccc3nc(SCc3ccccc3F)n2n1	-2.0%	.	-4.0%	.	-2.7%	i
Cc1ccc(N2CC(C(=O)Nc3nccs3)CC2=O)cc1Cl (stereo not given)	-1.1%	2.9%	6.31µM*	-26.3%	-42.6%	i
Cc1ccc2c(c1)[C@H]1[C@H](CO2)[C@H](c2ccccc2)[C@]2(C)C(=O)Nc3ccccc3C(=O)N12	-25.6%	6.51µM*	?	5.8µM*	-18.5%	?
CCOc1ccc(N(CC)S(=O)(=O)c2cc(Br)cc3c2N(C(C)=O)C(C)C3)cc1 (stereo not given)	10µM*	.	-9.0%	.	-55.2%	i
CCc1ccc(S(=O)(=O)Nc2ccc3[nH]c(=O)sc3c2)cc1	4.0%	.	.	.	-22.8%	.
CCOc1ccc(CCN2C(=O)C(=O)N([C@@H](CC(C)C)CN3CCC[C@@H]3CN3C(=O)C(=O)NC[C@@H]3Cc3ccccc3)C[C@@H]2CC(C)C)cc1	10µM*	?	?	?	-36.7%	.
Cc1ncc(CO)c2c1Oc1nc(-c3ccccc3)nc(SCC(=O)Nc3cccc(O)c3)c1C2	12.6µM*	7.2%	.	-19.4%	-38.6%	?
Cc1oc2ccc(O)c(CN3CCCC3)c2c1C(=O)Nc1ccccc1	0.9%	.	-12.0%	.	-19.9%	i
Cc1ccc(NS(=O)(=O)c2ccc3c(c2)[C@H]2C=CC[C@H]2[C@@H](c2ccc(F)cc2)N3)cc1C	8.91µM*	.	-19.2%	.	-22.1%	i
